The text below walks through data of PubChem BioAssay (Tox21).

“And” between values parts separate entries of the source, which are not always exact repeats. Identical values can stand only once. Records with an inconclusive call do not appear. A call without a number means that no potency is given here. Some compounds were tested as several samples or in several runs, with calls that do not always agree. The source made the active and inactive calls. The call rests on the fitted dose curve; in most records, active means well fitted cell-killing curve with a large enough effect in the repeat runs; inconclusive means weak or mixed curves, or effect the other way; inactive means no such curve, though single readings can be large or run the other way.
Potency means the concentration at half of the fitted maximal effect.

This experiment in a line: qHTS assay to identify small molecule antagonists of the retinoid-related orphan receptor gamma (ROR-gamma) signaling pathway - cell viability counter screen (AID 1159520). Further: nearly all actives have a fitted effect of over 50% in size. The note with it: Tet-on RORgamma CHO cells viability, ATP luminescence, 16 h; series mostly up to 92.4 µM. An excerpt: U.S. Tox21 Program National Center for Advancing Translational Sciences [NCATS] NIH Chemical Genomics Center [NCGC] U.S. Environmental Protection Agency [EPA] National Institutes of Environmental Health Sciences [NIEHS] National Toxicology Program [NTP] U.S. Food and Drug Administration [FDA] Tox21 Assay Overview: Nuclear steroid hormone receptors are involved in many biological processes including inflammatory responses, cell proliferation, and apoptosis. Environmental factors or compounds disrupting these nuclear receptor pathways and gene expression may promote susceptibility to immunotoxicants and autoimmune diseases. One important group of these expression factors are the retinoid-related orphan receptors. To assess compounds that may interfere with the retinoid-related orphan receptor gamma (ROR-gamma) transcription factor, a cell-based luciferase assay was used. The CHO cell-based assay utilizes a TET-inducible ROR expression factor and ROR response element-LUC reporter gene. Reporter gene activity was induced using Doxycycline Hyclate and measured after 16 hr incubation. Tet-on ROR gamma CHO cells were used to screen against the Tox21 10K compound library for cytotoxicity by measuring the viability of the cells based on the quantitation of the ATP.
Tox21 Assay Protocol Summary: Tet-on ROR gamma CHO cells were dispensed at 1,000 cells in 4 uL of culture medium per well into white wall/solid bottom 1536-well plates using a Multidrop Combi (Thermo Scientific, Waltham, MA) dispenser. Following incubation at 37 C and 5% CO2 for 4 hr, 23 nL of compounds dissolved in DMSO, positive controls or DMSO only were transferred by a Pintool station (Kalypsys, San Diego, CA) and after 2 hr incubation at 37 C, one ul of 1 uM (final concentration) of Doxycycline Hyclate was added to all the wells by using a Flying Reagent Dispenser (FRD) (Aurora Discovery, San Diego, CA). After 16 hr incubation at 37 C and 5% CO2, 5 uL of CellTiter-Glo reagent (Promega Corporation, Madison, WI) was added to each assay plate using FRD. After 30 min incubation at room temperature, luminescence was quantified on a ViewLux plate reader (Perkin Elmer, Waltham, MA).
In general terms: Quantitative high-throughput screening tests each substance at several concentrations.
As for `OCC#CCO`, the Potency entry was “inactive and 54.5 µM (active)”.
With `CCCCCCCCCCCCOCC1CO1` (stereo not given) the entry was “inactive”; with `CCCCCCOC(C)=O`, “inactive”.
Take `CCc1ccc(O)cc1`: the Potency entry was “inactive”.
On to `O=S(=O)(O)c1cc(S(=O)(=O)O)c2c(N=Nc3ccccc3)c(O)ccc2c1`, for which the Potency result is “inactive”.
Turning to `Clc1cc(Cl)c(Cl)cc1Cl`, the Potency entry is “inactive”.
In the case of `O=C(c1ccc(O)cc1)c1ccc(O)cc1O`, the Potency result was “inactive”.
Regarding `CCCCCCCCCCCCN`, the Potency entry was “inactive”.
In the case of `COC(=O)Nc1nc2ccc(Sc3ccccc3)cc2[nH]1`, the Potency was 26.6 µM (active).
As for `O=C(Oc1ccccc1)c1ccc(O)cc1`, the Potency result was “inactive”.
For `CCCCOCCO` the value was “inactive”.
As for `CCCCC(CC)C(=O)OCCOCCOCCOC(=O)C(CC)CCCC` (stereo not given), the Potency entry is “inactive”.
As to `O=S(=O)(Oc1ccc(Cl)cc1Cl)c1ccccc1`, the Potency result was “inactive”.
`CC1=CC[C@H]2C[C@@H]1C2(C)C`: the Potency entry is “inactive”.
Consider `C=C(C#N)C(=O)OCC`, for which the Potency result is “inactive”.
For the compound `Clc1ccc(Cl)c(Cl)c1Cl`, the Potency result was “inactive”.
With `Nc1nc2ncc(CNc3ccc(C(=O)N[C@@H](CCC(=O)O)C(=O)O)cc3)nc2c(=O)[nH]1` the entry was “inactive”; with `CCCCNC(N)=O`, “inactive”.
With `Cc1cc(Cc2ccc(N)c(C)c2)ccc1N` the entry was “inactive”; with `c1ccc2[nH]cnc2c1`, “inactive”; with `S=c1nc[nH]c2nc[nH]c12`, “inactive”.
As for `Cn1c([N+](=O)[O-])cnc1COC(N)=O`, the Potency result is “inactive”.
For `COCC(C)O` (stereo not given) the value was “inactive”; for `O=Nc1ccc(O)cc1`, “inactive”; for `O=C(c1cc(O)c(O)c(O)c1)c1ccc(O)c(O)c1O`, “inactive”.
For `O=C1CCCCC1`, the Potency result is “inactive”.
Turning to `O=C1O[C@H](CO)[C@@H](O)[C@H](O)[C@H]1O`, the Potency entry is “inactive”.
Take `Oc1ccc(OCc2ccccc2)cc1`: the Potency result is “inactive”.
With `NCCc1ccc(O)c(O)c1` the entry was “inactive”.
`NCCNCCNCCNCCN`: the Potency entry was “inactive”.
For `C=C(C)C(=O)OCCCCCC` the value was “inactive”; for `C=C(C)C(=O)OCCC[Si](OC)(OC)OC`, “inactive”; for `Oc1ccc2ccccc2c1N=Nc1ccccc1`, “inactive”.
For `CCCCCCCCC` the value was “inactive”; for `Nc1cc(-c2ccncc2)c[nH]c1=O`, “inactive”; for `NC(=O)/N=N/C(N)=O`, “inactive”.
For `CC(=O)[C@@]1(O)CC[C@H]2[C@@H]3CCC4=CC(=O)CC[C@]4(C)[C@H]3CC[C@@]21C` the value was “inactive”.
With `C[C@@H]1O[C@@H](OC[C@H]2O[C@@H](Oc3c(-c4ccc(O)c(O)c4)oc4cc(O)cc(O)c4c3=O)[C@H](O)[C@@H](O)[C@@H]2O)[C@H](O)[C@H](O)[C@H]1O`, the Potency result is “inactive”.
Consider `C=C(C)C(=O)OCCCCCCCCCCCC`, for which the Potency result was “inactive”.
For `Cc1ccc(C(=O)O)o1` the value was “inactive”.
